Over roughly 18,000 sequences, “log2 normalized intensity” has its median near 0.36; the highest 2% begin near 7.3. The sample as a whole holds a higher share of the highest values than the screen did.

The target of this assay is T1, HNF4alpha8 (COS-7 nuclear extract) (Homo sapiens, UniProt P41235-5 1-452).
T1 sequence: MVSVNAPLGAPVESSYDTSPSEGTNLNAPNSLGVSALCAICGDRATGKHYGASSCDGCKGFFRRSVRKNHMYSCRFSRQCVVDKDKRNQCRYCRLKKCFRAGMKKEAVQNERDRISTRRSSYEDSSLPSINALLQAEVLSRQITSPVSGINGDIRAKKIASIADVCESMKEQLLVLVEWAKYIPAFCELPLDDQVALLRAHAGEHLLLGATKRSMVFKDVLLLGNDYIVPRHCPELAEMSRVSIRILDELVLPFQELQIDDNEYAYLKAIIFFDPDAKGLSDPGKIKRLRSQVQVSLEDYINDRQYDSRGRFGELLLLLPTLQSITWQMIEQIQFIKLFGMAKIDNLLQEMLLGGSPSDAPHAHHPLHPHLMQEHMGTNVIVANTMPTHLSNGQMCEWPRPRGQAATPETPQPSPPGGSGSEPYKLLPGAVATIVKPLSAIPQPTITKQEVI
Put plainly: protein-binding microarray; COS-7 nuclear extract on double-stranded Agilent 4x180k PBM; binding buffer, salt, pH and temperature not given in the material; high values mean tight binding. Particulars: chain copies: 2; label: 3' end of strand 1 on the slide; dsDNA, one strand shown. The gist of the method: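 Binding signal is the background-corrected, normalized gProcessedSignal calculated by Agilent software. It was measured by applying nuclear extracts of COS-7 cells transiently transfected with a human HNF4α isoform expression vector to a custom Agilent SurePrint G3 4x180k array of ~44,000 double-stranded ~60-nt test sequences in quadruplicate, then imaging bound HNF4α on an Agilent G2565CA scanner at 2-µm resolution.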
Turning to “GTAATGACATGCAGTATGGGGACTTTGGACGCCTAGGGAGATTAGAGTATCGGTCGA”, the binding signal is 7.1 log2 normalized intensity.
As for “GTCAGATGACAGAATTGGTCCTGGAACTCAGCCTAGGGAGATTAGAGTATCGGTCGA”, the figure is 0.192 log2 normalized intensity; as for “TCAGGCACAGCTCGACCTTTGACCTTCGGCGCCTAGGGAGATTAGAGTATCGGTCGA”, 10.9 log2 normalized intensity; as for “GGGAAGCAGTGAGGGTGGGTTCAAAGGTCAGCCTAGGGAGATTAGAGTATCGGTCGA”, 8.86 log2 normalized intensity.
With “TTGACCTTCTCTGTTAACCCTTTGCAGCCCGCCTAGGGAGATTAGAGTATCGGTCGA” the figure was 2.91 log2 normalized intensity.
For the sequence “GTTTCTCAAGTGATCGAAGGTCAACTTATCGCCTAGGGAGATTAGAGTATCGGTCGA”, the binding signal came out at 4.63 log2 normalized intensity.
On to “GTGCTCCCTCCCCCTGCATGAACCTTTGCTGCCTAGGGAGATTAGAGTATCGGTCGA”, for which the binding signal was determined as 3.72 log2 normalized intensity.
As for “CTTGACTTTGGACTTTCAAAAGTTAAGGTCGCCTAGGGAGATTAGAGTATCGGTCGA”, the figure is 3.98 log2 normalized intensity; as for “GGGTTAGGCCTTTAGAGGATTTACTTATACGCCTAGGGAGATTAGAGTATCGGTCGA”, 0.821 log2 normalized intensity.
Turning to “AGTCCAAAGGTCAGCCGGGGAAGGTGCAGGGCCTAGGGAGATTAGAGTATCGGTCGA”, the binding signal was 5.55 log2 normalized intensity.
With “GTTATCTAATGGAGAGGATGGGGACAAAGGGCCTAGGGAGATTAGAGTATCGGTCGA” the figure was 2.55 log2 normalized intensity; with “AGAAGCCACTGCGACCTTTGCCCTCCCTAAGCCTAGGGAGATTAGAGTATCGGTCGA”, 8.33 log2 normalized intensity.
As to “TCACTGACCTCTGCCCTACTGTATATCCTGGCCTAGGGAGATTAGAGTATCGGTCGA”, the binding signal came out at 2.89 log2 normalized intensity.
“GCAGAGCAGTTTAGAGAAAGGGTCAAAGGTGCCTAGGGAGATTAGAGTATCGGTCGA”: the binding signal amounted to 6.23 log2 normalized intensity.
With “TTAGGAGGATGACAAAGAGCAAGTGACCCTGCCTAGGGAGATTAGAGTATCGGTCGA”, the binding signal came to 4.46 log2 normalized intensity.
As for “CACAAAAAGGCTGTCACACTTGCCCTTTGCGCCTAGGGAGATTAGAGTATCGGTCGA”, the binding signal is 5.42 log2 normalized intensity.
With “TTATGTACTTAGTGTTTTATGTGTATTTACGCCTAGGGAGATTAGAGTATCGGTCGA” the figure was 2.09 log2 normalized intensity; with “TCTTTAAGGACCACATCAAAGGTCATCTCTGCCTAGGGAGATTAGAGTATCGGTCGA”, 5.09 log2 normalized intensity.
On to “CCTTGCTATGGAGTGGACTTTGGCTTATGCGCCTAGGGAGATTAGAGTATCGGTCGA”, for which the binding signal worked out at 7.08 log2 normalized intensity.
In the case of “GCTTACAACTCTAAGGGGGAAAGTCCACGTGCCTAGGGAGATTAGAGTATCGGTCGA”, the binding signal was found to be 4.61 log2 normalized intensity.
“CAGATAATTACCTGGACTCTAGAGCCAGACGCCTAGGGAGATTAGAGTATCGGTCGA”: the binding signal was determined as 1.75 log2 normalized intensity.
As for “ACTTTGGACTTGGGACTTTCGAGTTAATGCGCCTAGGGAGATTAGAGTATCGGTCGA”, the figure is 4.67 log2 normalized intensity; as for “TTAGCCCAGTGAGACCCATTTTGGACTTTGGCCTAGGGAGATTAGAGTATCGGTCGA”, 7.42 log2 normalized intensity; as for “ATCTCTAAGCTACTGAAAATGACCTTTGTTGCCTAGGGAGATTAGAGTATCGGTCGA”, 6.73 log2 normalized intensity.
For “GGTTGTAAAATGAGGTCAGCATGGTGGGAGGCCTAGGGAGATTAGAGTATCGGTCGA”, the binding signal is 1.04 log2 normalized intensity.
For “CTGCGTAACTTACAGTGCACTTTGACCGCTGCCTAGGGAGATTAGAGTATCGGTCGA”, the binding signal stood at 7.74 log2 normalized intensity.
Regarding “GCCAGAACTGAGCCCTGGTTTATCTGTTGTGCCTAGGGAGATTAGAGTATCGGTCGA”, the binding signal was found to be 0.861 log2 normalized intensity.
For “GGCAGTCGTGATAGTGACCACCTGGTGGACGCCTAGGGAGATTAGAGTATCGGTCGA”, the binding signal is 1.42 log2 normalized intensity.
As for “GCAAGCTTGACCTTTGATCCAGGCTCAGTGGCCTAGGGAGATTAGAGTATCGGTCGA”, the figure is 8.22 log2 normalized intensity; as for “CAGTGAGGATGTGTGCTCGAGGTGGACTTTGCCTAGGGAGATTAGAGTATCGGTCGA”, 7.48 log2 normalized intensity.
On to “GGTTGCACTCTGGTGCCCTCTGAGTGTTTGGCCTAGGGAGATTAGAGTATCGGTCGA”, for which the binding signal is 2.54 log2 normalized intensity.
With “TTTATTTGAAGAAATGGTGGACTTTGTAGCGCCTAGGGAGATTAGAGTATCGGTCGA”, the binding signal worked out at 6.52 log2 normalized intensity.
“TGTCTCCAGAAATCAACCTTTGATCGTTTGGCCTAGGGAGATTAGAGTATCGGTCGA”: the binding signal worked out at 6.77 log2 normalized intensity.
As for “AAGCTCTGGAGTCCAAAGGTCAGCAAGCCTGCCTAGGGAGATTAGAGTATCGGTCGA”, the figure is 8.14 log2 normalized intensity; as for “ACAAGGAGTCTCCACTATGACCTGTGCTTTGCCTAGGGAGATTAGAGTATCGGTCGA”, 2.18 log2 normalized intensity.
As for “CAGCATGTCTTCTGACCTTTGGCAATATCTGCCTAGGGAGATTAGAGTATCGGTCGA”, the figure is 5.1 log2 normalized intensity; as for “CCGGACATGGAGAGGTGAGACACGTGTGCCGCCTAGGGAGATTAGAGTATCGGTCGA”, -0.118 log2 normalized intensity.
With “CACAGTGTAGAAGGCAAGGGTCAAGATGTCGCCTAGGGAGATTAGAGTATCGGTCGA” the figure was 2.31 log2 normalized intensity; with “GAGGTGTCAGCCACCCCTCCTCCTGGGGGCGCCTAGGGAGATTAGAGTATCGGTCGA”, 2.93 log2 normalized intensity.
As to “GTTCTCTGGGCTTTTTGATCTTGTCACATTGCCTAGGGAGATTAGAGTATCGGTCGA”, the binding signal was determined as 1.99 log2 normalized intensity.
Regarding “CCGTCCTGTCCTGGACTTTCCTTTGTTGGGGCCTAGGGAGATTAGAGTATCGGTCGA”, the binding signal is 2.84 log2 normalized intensity.
For “CTCCAAACATCTTTGGTATGGACTGATATTGCCTAGGGAGATTAGAGTATCGGTCGA”, the binding signal worked out at 1.85 log2 normalized intensity.
